# The campaign covered roughly 360,000 compounds. About 780 (0.22%) were called active. What follows is part of a selection rich in actives, with near analogues and random picks from the rest. Unmarked numbers belong to inactive results. No stated cut-off is given here; in the data, active means inhibition above about 8.5% (passing the limit was not always enough); inconclusive means no clear call, values can overlap the other calls.
# Tested on: Mycobacterium tuberculosis FadD28 fatty-acid-AMP ligase
# Test: inhibitors of FadD28 bisubstrate probe binding, primary screen, biochemical, fluorescence polarization, single point (AID 588549)
# Conditions: at 12.5 µM, hits give high values
row,Compound,inhibition
1,NNC(=O)COc1ccc(C2SCCS2)cc1,-1.11%
2,Cc1ccccc1-c1csc(C(O)c2cccc(Cl)c2)n1 (stereo not drawn),-5.7%
3,COC(=O)C1=C(C)N(C(C)c2ccccc2)C(=O)/C1=C\c1ccco1 (stereo not drawn),-2.87%
4,CC/C(=N\NC(=O)c1ccccc1O)c1c(O)n(Cc2ccccc2)c(=O)[nH]c1=O,17.8% (active)
5,Cc1ccc(N2CCN(S(=O)(=O)c3ccc(F)cc3)CC2)c(C)c1,-3.77%
6,CC(Nc1ccccc1)c1cccnc1 (stereo not drawn),-4.94%
7,O=C(COC(=O)CNS(=O)(=O)c1ccc(F)c(F)c1F)NC1CCCC1,-2.7%
8,CCn1nnc2cc(C(=O)Nc3ccc(C(=O)OC(C)C)cc3)ccc21,-3.75%
9,CCNC(=O)NC(=O)C(C)OC(=O)C1CCN(S(=O)(=O)c2ccccc2F)CC1 (stereo not drawn),-0.363%
10,CCC(C)N1C(=O)S/C(=C/c2ccc(Sc3nc4ccccc4[nH]3)o2)C1=O (stereo not drawn),-0.197%
11,Cc1ccc(C)c2c1cc(C)c1nnc(SCC(=O)Nc3cccc(C(=O)O)c3)n12,-2.19%
12,Cc1nc(NC(=O)CN(C)S(=O)(=O)c2ccc(Cl)cc2)sc1C,0.291%
13,CN(C)c1ccc(Nc2c3c4c(cccc4n(C)c2=O)C(=O)c2ccccc2-3)cc1,-0.49%
14,COc1cccc2c(C)c(C(=O)O)[nH]c12,15.1% (active)
15,Cc1ccc(NC(=O)CN2C(=O)NC(C)(c3ccc(Cl)cc3)C2=O)c(Br)c1 (stereo not drawn),-1.17%
16,CCOc1ccc(CCNC(=O)CN2C(=O)NC3(CCc4ccccc43)C2=O)cc1OCC (stereo not drawn),-4.62%
17,COc1ccc(Br)cc1/C=N/Nc1ccc(S(=O)(=O)Nc2ccccc2C(=O)O)cc1[N+](=O)[O-],-1.21%
18,Cc1ccc(-c2csc(NCCc3nc4cc(Cl)c(Cl)cc4n3CCOCCO)n2)cc1,-0.743%
19,CS(=O)(=O)N(Cc1ccccc1)c1ccc(C(=O)NN=C2CCCCCC2)cc1,-7.2%
20,C[C@H]1CN([C@@H](C)CO)C(=O)c2cc(C3=CCCCC3)cnc2O[C@@H]1CN(C)C(=O)Cc1ccccc1,-1.03%
21,Cc1ccc(CNC(=O)CCNS(=O)(=O)c2cccc3nonc23)cc1,0.736%
22,CCN(CC)C(=O)C1=C(C)N(Cc2ccc(F)cc2)C(=O)C(CC(=O)NC2CCCC2)C1 (stereo not drawn),-3.83%

row,Compound,inhibition
1,O=C(NCCc1ccco1)c1ccc(OCc2cn3ccccc3n2)cc1,-3.83%
2,COC(=O)C1CCN(C(=O)c2ccc3oc(Cc4ccc(Cl)cc4)nc3c2)CC1,-0.812%
3,O=C(Nc1ccc(N2CCOCC2)c(Cl)c1)c1ccc(S(=O)(=O)N2CCOCC2)cc1,-1.1%
4,COc1ccccc1CNC(=O)c1ccc(Cl)c(S(=O)(=O)N2CCCC2)c1,1.35%
5,COc1ccccc1CNC(=O)CSc1nc(=O)n(Cc2ccncc2)c2c1CCC2,-0.173%
6,CCN(CC(=O)NCc1cccs1)C(=O)c1cccc(S(=O)(=O)Nc2ccccc2OC)c1,-3.38%
7,Cc1ccc(N(Cc2ccc(C(=O)Nc3ccccc3C(=O)NCc3ccco3)cc2)S(C)(=O)=O)cc1C,-1.65%
8,O=C(CSc1nc2ccccc2o1)N1CCN(c2ccc(Cl)cc2)CC1,1.06%
9,O=Nc1c(O)cc(O)c2ccccc12,-1.75%
10,O=C(OCc1ccc([N+](=O)[O-])cc1)C1CC(=O)N(Cc2ccccc2Cl)C1 (stereo not drawn),-0.71%
11,COc1ccc(OC)c(S(=O)(=O)N(C)CC(=O)N2CCN(c3ccccc3)CC2)c1,-3.85%
12,CC(C(=O)N1CCOCC1)N1c2cccc3cccc(c23)S1(=O)=O (stereo not drawn),-1.36%
13,O=C(COC(=O)c1cccc(Cl)c1)NC(=O)NCc1ccccc1,-1.95%
14,COCCCNC(NC(=O)c1ccc(OC)cc1)C(Cl)(Cl)Cl (stereo not drawn),-3.52%
15,Cc1cc(-c2ccc(C)c(S(=O)(=O)NC(C)Cc3ccco3)c2)on1 (stereo not drawn),-1.87%
16,CCn1cc(/C=C(\NC(=O)c2ccc(C)cc2)C(=O)NCCN2CCOCC2)c2ccccc21,1.23%
17,COc1ccc(C(=O)c2c(C)c(CCC#N)n3ccccc23)c(OC)c1,-2.38%
18,CCC(C)(C)c1ccc(Oc2ccc(NC(=O)COC(=O)C3=COCCO3)cc2)cc1,-2.88%
19,Cc1ccc(S(=O)(=O)N(C)C)cc1NC(=O)COC(=O)c1c(C)noc1C,-3.04%
20,C=CC(=O)OCCOCCOCCOCCOC(=O)C=C,-2.6%
21,N#C/C(=C/c1ccc(N2CCCCC2)o1)C(=O)NCCc1c[nH]c2ccccc12,-1.59%
22,CC(C)CC(=O)Nc1nnc(S(=O)(=O)N(C)c2ccc(Cl)cc2)s1,19.6% (active)

row,Compound,inhibition
1,COc1ccc(C(=O)NCC2CCCO2)cc1S(=O)(=O)NCc1ccc(Cl)cc1 (stereo not drawn),-1.14%
2,Cc1ccc(NC(=O)C(c2ccccc2)N2CCN(C(=O)c3ccco3)CC2)cc1 (stereo not drawn),-0.809%
3,CCc1ccc(-c2cc(C)no2)cc1S(=O)(=O)NCCc1ccc(S(N)(=O)=O)cc1,-1.2%
4,CO[C@@H]1[C@@H](OC(N)=O)[C@@H](O)C(Oc2ccc3c(O)c(NC(=O)c4ccc(O)c(CC=C(C)C)c4)c(=O)oc3c2C)OC1(C)C (stereo partly drawn),-2.46%
5,Cc1cc(C)c(C#N)c(SCC(=O)N(CC(C)C)C2CCS(=O)(=O)C2)n1 (stereo not drawn),-3.78%
6,CC(=O)Nc1ccc(S(=O)(=O)NCCC(=O)N2CCN(c3ccccc3Cl)CC2)cc1,-0.39%
7,Cc1ccc(S(=O)(=O)N(C)c2ccc(OCC(=O)OCc3ccc(C#N)cc3)cc2)cc1,-1.59%
8,CCC(=O)Nc1nnc(S(=O)(=O)N(CC(C)C)c2ccccc2)s1,-1.99%
9,CN(C(=O)C1CCN(c2ncnc3c2nc2n3CCCCC2)CC1)C1CCCCC1,-3.36%
10,O=C(Cn1ccc([N+](=O)[O-])n1)NCc1cccs1,-2.06%
11,COc1cccc2c(O)cc(=O)n(C)c12,-3.24%
12,O=C(O)c1ccc(N/N=C/c2ccc3ncccc3c2)cc1,-1.11%
13,CCC(CC)c1nnc(NC(=O)c2nn(C)c(=O)c3ccccc23)s1,-1.39%
14,N#CCN(C(=O)COC(=O)C1CC2CCCC(C1)C2=O)c1ccccc1 (stereo not drawn),0.44%
15,O=c1c(F)cn(C2CCCO2)c(=O)n1Cc1ccccc1Cl (stereo not drawn),-2.45%
16,CCCCN=C1N/C(=C\c2ccco2)C(=O)N1c1ccccc1,-0.549%
17,Cc1cccc(C)c1NC(=O)CS(=O)CC(=O)N1CCN(c2ccccc2)CC1 (stereo not drawn),0.692%
18,Cc1nn(C(C)CC(=O)O)c(C)c1C (stereo not drawn),-1.05%
19,Cc1cc(OCC(=O)N2CCN(c3ncccn3)CC2)ccc1Cl,-3.44%
20,CC(C)C(NC(=O)c1c(F)cccc1F)C(=O)NNC(=O)c1ccccc1 (stereo not drawn),-3.91%
21,COc1cc(-c2nnn(CC(=O)NCc3ccccc3)n2)cc(OC)c1OC,0.0025%
22,COc1ccc(NC(=O)CN(C)C(=O)c2cccc(S(=O)(=O)N3CCN(c4ccccc4)CC3)c2)cc1,-1.23%

row,Compound,inhibition
1,COc1ccc(/C=C/CN2CCCC(C(=O)c3cc(F)ccc3F)C2)cc1 (stereo not drawn),-1.96%
2,CC(C)CC(N=C1NC(C)(C)Cc2ccccc21)C(=O)O (stereo not drawn),-3.18%
3,O=C1c2ccccc2C2=Nc3ccccc3SC(c3ccccc3F)C12 (stereo not drawn),-4.89%
4,N[C@@H](Cc1ccccc1)C(=O)N1CCC(C(=O)NCC(=O)Nc2ccc(F)cc2)CC1,0.565%
5,C=CCn1c(SCc2cc(C(=O)OC)c(C)o2)nnc1-c1ccncc1,-3.43%
6,Cc1nn(C)c(Cl)c1CN1CCC(n2nccc2NC(=O)C2CCCC2)CC1,1.24%
7,COCCCn1c(-c2cccs2)nc2nc3ccccc3nc21,-0.0615%
8,O=C(O)c1[nH]c2ccccc2c1C(c1cccc(O)c1)c1c(C(=O)O)[nH]c2ccccc12,28.9% (active)
9,COC(=O)C1CC2=C(CC(C)(C)CC2=O)N(c2ccccc2)C1=O (stereo not drawn),1.35%
10,COc1ccccc1C(=O)NC(=S)NC12CC3CC(CC(C3)C1)C2,-0.832%
11,O=C1c2ccccc2C(=O)N1c1ccccc1S(=O)C(F)(F)F (stereo not drawn),-3.78%
12,CC(C)Cc1nn2c(=O)cc(O)nc2s1,0.338%
13,COc1cccc(C2CC(c3ccccc3)=NN2S(=O)(=O)c2ccccc2)c1OC (stereo not drawn),9.71% (active)
14,c1ccc(CCN2CN=C(Nc3nc4ccccc4o3)NC2)cc1,-1.13%
15,C=C1c2c(Cl)ccc(O)c2C(O)=C2C(=O)[C@]3(O)C(O)=C(C(N)=O)C(=O)[C@@H](N(C)C)[C@@H]3[C@@H](O)C12 (stereo partly drawn),11.1% (active)
16,Cc1ccc(O)c(-c2cc(C(=O)Nc3c(C)n(C)n(-c4ccccc4)c3=O)[nH]n2)c1,-2.28%
17,Cc1nnc(CN(C)Cc2cn[nH]c2-c2ccc(-c3ccccc3)cc2)o1,-1.34%
18,O=C(CSc1n[nH]c(=O)n1-c1ccccc1)Nc1ccccc1C(F)(F)F,-1.05%
19,CCCNC(=O)c1cc(C2CCCCN2C(=O)OC)on1 (stereo not drawn),-0.481%
20,COc1cc(C(=S)NCc2ccccc2)cc(Br)c1O,11% (active)
21,O=C(Cc1ccc([N+](=O)[O-])cc1)NCCS(=O)(=O)N1CCN(c2ccccc2)CC1,-0.717%
22,CCc1nc2ccc(C(=O)NC3CCN(Cc4ccccc4)CC3)cn2c1N(CC)CCOC,-4.48%
